In the library only some 3.2% were active in any assay of this set; here they are far more common.
TMEM16A inh: TMEM16A chloride channel inhibitors, primary screen, cell-based, HTS. Anoctamin-1 (Mus musculus), Q8BHY3. HEK293 TMEM16A/YFP iodide influx fluorescence, ionomycin. normalized B-score (activity score, 25-100; higher = stronger inhibition) at 10 µM. 310,000 tested, 1.2% active. AID 588511, 2011;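 active = ratio plate-corrected score three or more library SD toward inhibition, starting fluorescence score within five deviations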;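 also: score derived from kinetic fluorescence span divided by baseline fluorescence per well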
CHT inh: inhibitors of human choline transporter CHT. CHT-expressing cells, membrane potential dye, choline response; active compounds read low. B-score at 10 µM. 310,000 tested, 0.86% active. AID 488975, 2010;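 active = B-score over 3 SD under the library average, and starting fluorescence ratio not unusually high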;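 also: choline stimulus applied at its EC90 after an EC20 pre-addition; B-score computed on integrated fluorescence ratio after choline addition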
Target sequence (Q9GZV3 whole entry, looked up): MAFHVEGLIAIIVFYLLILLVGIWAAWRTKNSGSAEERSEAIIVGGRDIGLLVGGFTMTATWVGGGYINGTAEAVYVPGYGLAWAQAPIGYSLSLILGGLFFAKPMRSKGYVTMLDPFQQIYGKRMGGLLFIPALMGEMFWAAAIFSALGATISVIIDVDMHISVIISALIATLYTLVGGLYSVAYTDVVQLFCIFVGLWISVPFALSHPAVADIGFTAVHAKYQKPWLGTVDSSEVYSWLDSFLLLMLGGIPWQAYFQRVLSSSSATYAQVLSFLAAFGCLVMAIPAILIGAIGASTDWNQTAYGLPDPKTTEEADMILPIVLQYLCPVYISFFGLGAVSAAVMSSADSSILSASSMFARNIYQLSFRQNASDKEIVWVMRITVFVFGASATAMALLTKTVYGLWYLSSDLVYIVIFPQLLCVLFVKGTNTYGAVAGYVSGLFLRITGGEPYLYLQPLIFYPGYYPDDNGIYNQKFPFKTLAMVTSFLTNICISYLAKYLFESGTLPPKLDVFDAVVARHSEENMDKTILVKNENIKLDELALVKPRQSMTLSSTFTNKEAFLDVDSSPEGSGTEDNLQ
ANO1 activ: TMEM16A chloride channel activators or potentiators, primary screen, cell-based, HTS. Anoctamin-1 (Mus musculus), Q8BHY3. HEK293 TMEM16A/YFP-H148Q/I152L, iodide quench fluorescence; active compounds read low. B-score at 10 µM. 340,000 tested, 0.3% active;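 active = fluorescence-ratio B-score plate-corrected deviation score at least 3 library SD below zero, with starting fluorescence score within 5 deviations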;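 also: channel opened by trigger with iodide after compound preincubation; score built on the fluorescence ratio of max minus min over baseline; more negative score means more quench and so TMEM16A activation or potentiation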
Kir21 inh: inhibitors of mouse Kir2.1 inward-rectifier potassium channel; HEK293-Kir2.1, FluxOR thallium flux fluorescence; active compounds read low; B-score at 10 µM; 310,000 tested, 0.85% active;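 active = fluorescence ratio B-score at or below minus 3 SD of library scores, with starting-brightness B-score within 2 SD, cut at about -4.2 in these data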;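 also: channel flux triggered by added potassium and thallium sulfate stimulus; B-score of peak minus minimum fluorescence over baseline after thallium stimulus; more negative B-score means stronger Kir2.1 block with less thallium influx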
CHT allo act: CHT positive allosteric modulators, primary screen, cell-based, membrane potential dye, choline EC20; High affinity choline transporter 1 (Homo sapiens), Q9GZV3; CHT-expressing cells; active compounds read high; LV-AA mutant CHT in HEK293 cells; B-score at 10 µM; 310,000 tested, 0.49% active; AID 488977, 2010;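 active = initial fluorescence not abnormally high and integrated response B-score, plate-corrected, over 3 SD above library mean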
Rce1 inh: yeast Rce1p protease inhibitors, primary screen, biochemical, fluorescence, cell-free homogeneous; AID 2563, 2010; yeast membranes, quenched prenylated peptide cleavage fluorescence; calls only; 290,000 tested, 0.27% active; CAAX prenyl protease 2 (Saccharomyces cerevisiae (strain ATCC 204508 / S288c)), Q03530;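 active = fall in fluorescence gain of 50% or more versus controls, with final raw signal at or below 3038400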
TMEM16A reconf: TMEM16A chloride channel inhibitors, confirmation, cell-based, re-confirmation; inhibition, % at 10 µM; HEK293 TMEM16A/YFP-H148Q, iodide quench fluorescence; ionomycin added to raise cell calcium; shares compounds with TMEM16A inh; 2,300 tested, 39% active; AID 652189, 2013;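 active = mean duplicate percent inhibition, scaled so buffer wells are 0 and the reference blocker 100, over three buffer SD above buffer mean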
TMEM16A Ca cntr: calcium mobilization in TMEM16A/YFP HEK293 cells, confirmation, counter-screen for TMEM16A inhibitor project; shares compounds with TMEM16A inh; Fluo4 calcium mobilization; calcium response (% of ionomycin), % at 10 µM; 2,300 tested, 2% active;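 active = duplicate-averaged calcium signal over 20% of the ionomycin maximum, relative to buffer baseline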;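 also: each well's signal is peak minus trough fluorescence divided by its pre-addition baseline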
Parental YFP cnt: iodide YFP quench changes in parental YFP-HEK293, counter-screen for TMEM16A inhibitor project, cell-based; ionomycin; shares compounds with TMEM16A inh; YFP ratio F(max-min)/F0 at 10 µM; 2,300 tested, under 10 active;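 active = yellow fluorescent protein signal ratio exceeding the buffer control mean by over 5 SD of those controls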;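 also: ratio is mean of duplicate wells from kinetic YFP trace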
ClC-1 rat inh: ClC-1 chloride channel inhibition, selectivity assay for TMEM16A inhibitor project, cell-based, voltage-dependent ClC-1; shares compounds with TMEM16A inh; CHO ClC-1-YFP, iodide influx fluorescence quench; iodide control reads 0, buffer control 100; ratio percent, % at 10 µM; 2,300 tested, under 10 active; AID 652236, 2013;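 active = duplicate-mean ratio percent above the mean of iodide-only control wells, which defines zero, plus 5 of their SD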;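 also: higher percent means stronger block of ClC-1 iodide influx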
Of the large screens only hits and unclear results are named; the others gave an inactive call (follow-up assays come after a bar, where shown).

Cc1ccc(NCC(=O)Nc2cccc(F)c2)cc1S(=O)(=O)N1CCCCCC1	TMEM16A inh 100 | TMEM16A reconf 34% | TMEM16A Ca cntr inactive | Parental YFP cnt inactive | ClC-1 rat inh inactive
CCCCn1c(N)c(N(Cc2ccccc2OC)C(=O)c2c(CC)noc2C)c(=O)[nH]c1=O	none
O=C(Oc1cccc(Nc2ncnc3ccccc23)c1)c1ccccc1Cl	TMEM16A inh 100 | TMEM16A reconf 18% | TMEM16A Ca cntr inactive | Parental YFP cnt inactive | ClC-1 rat inh inactive
N#CCc1ccc(NS(=O)(=O)c2ccc(C3CCCCC3)cc2)cc1	TMEM16A inh 25 | TMEM16A reconf 34.5% | TMEM16A Ca cntr inactive | Parental YFP cnt inactive | ClC-1 rat inh inactive
CCOC(=O)c1[nH]c2ccc(OC)cc2c1NC(=O)CN1CCSCC1	TMEM16A inh 100 (no result: Kir21 inh, Rce1 inh) | TMEM16A reconf inactive | TMEM16A Ca cntr inactive | Parental YFP cnt inactive | ClC-1 rat inh inactive
COc1ccccc1OCc1ccc(C(=O)Nc2ccncc2)o1	TMEM16A inh 100 | TMEM16A reconf 34% | TMEM16A Ca cntr inactive | Parental YFP cnt inactive | ClC-1 rat inh inactive
COc1ccc(C2CC(=O)c3c(C)nc(N4CCN(Cc5ccccc5)CC4)nc3C2)cc1OC (configuration not stated)	TMEM16A inh 100 | TMEM16A reconf 26% | TMEM16A Ca cntr inactive | Parental YFP cnt inactive | ClC-1 rat inh inactive
COc1ccc(CNCC(O)COc2ccc(C(C)(C)c3ccccc3)cc2)cc1 (configuration not stated)	TMEM16A inh 25, Kir21 inh -5.7 | TMEM16A reconf 26.0% | TMEM16A Ca cntr inactive | Parental YFP cnt inactive | ClC-1 rat inh inactive
Clc1ccc(NC2=NCCC2)cc1Cl	none | TMEM16A reconf inactive | TMEM16A Ca cntr inactive | Parental YFP cnt inactive | ClC-1 rat inh inactive
CCCCC(=O)Nc1cc(N(C)C)nc2ccccc12	none
CCOc1cc(S(=O)(=O)NCCCN2CCOCC2)ccc1F	none
CCN(CC)S(=O)(=O)c1ccc2oc(C(=O)NCCN3CCOCC3)c(C)c2c1	none
COC(=O)c1cn(CC(=O)Nc2ccccc2C)c2ccccc12	none
CCN1C(=O)[C@H]2[C@@H](c3ccc(-c4ccccc4)cc3)N[C@@](CC(C)C)(C(=O)OC)[C@H]2C1=O	none
CC1(C)N=C(c2ccccc2)C(c2ccccc2)=N1	none (no result: TMEM16A inh, CHT inh, Kir21 inh, CHT allo act, Rce1 inh)
Cc1cc(C(=O)O)cc(S(=O)(=O)Nc2ccccc2C(=O)NC(C)c2ccccc2)c1C (configuration not stated)	none
O=[N+]([O-])c1ccc(Sc2nnnn2-c2ccccc2)nc1	none (no result: TMEM16A inh, CHT inh, ANO1 activ, CHT allo act)
CCCOC(=O)c1ccc(NS(=O)(=O)c2cccs2)cc1	TMEM16A inh 25 | TMEM16A reconf inactive | TMEM16A Ca cntr inactive | Parental YFP cnt inactive | ClC-1 rat inh inactive
Cc1cc(C(=O)N/N=C/c2ccc([N+](=O)[O-])o2)c(C)o1	none
CCOc1ccccc1OC(=O)c1ccco1	none
COc1ccc(-c2csc(=Nc3ccccc3)n2CCO)cc1	TMEM16A inh 100 | TMEM16A reconf 44.5% | TMEM16A Ca cntr inactive | Parental YFP cnt inactive | ClC-1 rat inh inactive
Cc1cccc(Oc2cnn(C(C)(C)C)c(=O)c2Cl)c1	TMEM16A inh 25 | TMEM16A reconf inactive | TMEM16A Ca cntr inactive | Parental YFP cnt inactive | ClC-1 rat inh inactive
COc1ccc(OCC(=O)NCc2nc(-c3ccccc3)no2)cc1	none (no result: TMEM16A inh, CHT inh, Kir21 inh, CHT allo act, Rce1 inh)
CCC(C)N(C(=O)c1csnn1)C(C(=O)NC(C)(C)C)c1ccccc1 (configuration not stated)	none (no result: ANO1 activ) | TMEM16A reconf inactive | TMEM16A Ca cntr inactive | Parental YFP cnt inactive | ClC-1 rat inh inactive
O=C(c1ccco1)N1CCCC(c2nc(-c3ccc(S(=O)(=O)NCc4ccccc4)cc3)no2)C1 (configuration not stated)	TMEM16A inh 25 | TMEM16A reconf 44.0% | TMEM16A Ca cntr inactive | Parental YFP cnt inactive | ClC-1 rat inh inactive
Cc1cc(C)c(C)c(S(=O)(=O)N2CCN(C(=O)C3CSC4(C)CCC(=O)N34)CC2)c1C (configuration not stated)	none
CC(Oc1ccc(C(=O)c2ccccc2)cc1)C(=O)Nc1ccc(S(N)(=O)=O)cc1 (configuration not stated)	TMEM16A inh 100 | TMEM16A reconf 54% | TMEM16A Ca cntr inactive | Parental YFP cnt inactive | ClC-1 rat inh inactive
Cc1ccc(SCC(=O)N(C)CC(=O)Nc2cccc(F)c2)c(C)c1	none
CCOc1ccc(Nc2cc(Nc3ccccc3OCC)nc(C=C(C#N)C#N)n2)cc1	none | TMEM16A reconf inactive | TMEM16A Ca cntr inactive | Parental YFP cnt inactive | ClC-1 rat inh inactive
CCOc1ccc(N(CC)S(=O)(=O)c2ccc3c(c2)n(C)c(=O)c(=O)n3C)cc1	TMEM16A inh 100 | TMEM16A reconf inactive | TMEM16A Ca cntr inactive | Parental YFP cnt inactive | ClC-1 rat inh inactive
CCOc1ccc(C(=O)C(C)OC(=O)C2CCN(c3ccc(C(F)(F)F)cn3)CC2)cc1 (configuration not stated)	TMEM16A inh 25 | TMEM16A reconf inactive | TMEM16A Ca cntr inactive | Parental YFP cnt inactive | ClC-1 rat inh inactive
O=C(NC1CCSc2ccccc21)c1cc(S(=O)(=O)N2CCOCC2)ccc1Cl (configuration not stated)	none
Cc1cccc(NC(=S)NCCSc2ccc(Cl)cc2)c1	TMEM16A inh 100 | TMEM16A reconf 71.5% | TMEM16A Ca cntr inactive | Parental YFP cnt inactive | ClC-1 rat inh inactive
Cc1ccc(C)c(NC(=O)CSc2nc3ccc(N4C(=O)c5ccccc5C4=O)cc3s2)c1	none
CCc1c(C(=O)Nc2ccc(OC)cc2)[nH]c(C)c1C(C)=O	TMEM16A inh 25 | TMEM16A reconf inactive | TMEM16A Ca cntr inactive | Parental YFP cnt inactive | ClC-1 rat inh inactive
